HT1080-NT tox: kills 2HG-producing HT-1080-NT fibrosarcoma cells; HT-1080-NT fibrosarcoma viability, CellTiter-Glo ATP luminescence, 48 h; Potency, µM (series often up to 46.1 µM), for the others: top-dose activity, negative = less viability, usual class: cytotoxic; 360,000 compounds, 1.6% hits; AID 686970;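 further: NT is the 2HG producing partner of a matched IDH1 knockdown line; potency means the concentration at half of the fitted maximal effect; 0% = DMSO-treated cells and -100% = media-only wells without cells; nearly all actives have a fitted effect of over 55% in size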
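HT-1080-NT fibrosarcoma cells (2HG-overproducing), 750 cells/well in RPMI with 5% FBS, dosed after 2 h and incubated 48 h at 37C. CellTiter-Glo luminescence normalized to DMSO and no-cell wells; concentration-response curves fitted and classed.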
TDP1 cell CPT: DT40-hTDP1 cell growth loss with CPT; chicken DT40 Tdp1-/-;hTDP1 cells + 20 nM CPT, ATP luminescence, 48 h; Potency, µM (titrated, usually from 46.2 µM), inactives show at the top dose activity change, negative = growth inhibition, actives largely listed as inhibitors; 420,000 compounds, 12% hits; further: potency means the concentration at half of the fitted maximal effect; nearly all actives have a fitted effect of over 55% in size
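Chicken DT40 Tdp1-/- cells complemented with human TDP1, 400 cells/well, exposed to compounds plus 20 nM camptothecin for at least 48 h at 37 C; viability read as ATP content by CellTiter-Glo luminescence.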
HT1080 IDH1KD tx: HT-1080 IDH1 knockdown cell toxicity (counter line) | HT-1080 IDH1 knockdown viability, ATP luminescence, 48 h | Potency, µM (titrated, usually from 46.1 µM), without a hit: at the top dose activity, negative = toxicity, actives largely listed as cytotoxic | 360,000 compounds, 2% hits;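 further: potency means the concentration at half of the fitted maximal effect; 0% = DMSO wells and -100% = cell-free medium wells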
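Assay cells: HT-1080 with IDH1 knockdown, 750 per well, RPMI/5% FBS. Exposure: 48 h at 37 °C following 2 h pre-incubation. Read: CellTiter-Glo luminescence; fitted concentration-response, curve class assigned.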
TDP1 cell noCPT: qHTS for Inhibitors of human tyrosyl-DNA phosphodiesterase 1 (TDP1): qHTS in cells in absence of CPT | AID 686978, 2013 | Potency, µM (titrated, usually from 46.2 µM), inactives show top-dose activity change, negative = growth inhibition, usual class: inhibitors | 420,000 compounds, 15% hits | DT40 Tdp1-/- hTDP1 cells, no CPT, ATP luminescence, 48 h; further: potency means the concentration at half of the fitted maximal effect; nearly all actives have a fitted effect of over 55% in size
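Chicken DT40 Tdp1-/- cells complemented with human TDP1, screened without camptothecin (DMSO vehicle only), 400 cells/well. Compounds pin-transferred, cells incubated at 37 °C for at least 48 hr. Growth read as ATP-dependent luminescence (CellTiter-Glo, 30 min at RT).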
IL-1B inflam inh: inflammasome signaling inhibition, IL-1 beta readout; THP-1 LPS/ATP IL-1B secretion, AlphaLISA, 16 h; hits give low values; 360,000 compounds, 4.7% hits; activity change, % at 57.5 µM; in the data active means activity change below about -50%; inconclusive means mostly about -30% to -49%
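THP-1 cells pretreated 1 hr with compounds (up to 57.5 uM final), then stimulated with LPS (250 ng/mL final) plus ATP (1.25 mM final); secreted IL-1B measured by AlphaLISA after 16 hr, decreased signal indicating inhibition.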
ELG1 repair inh: ELG1-dependent DNA repair inhibition. HEK293T ELG1-luciferase reporter, luminescence, 16 h; DNA damage induced by 5-fluorouridine. Potency, µM (titrated, usually from 46.1 µM), without a hit: top-dose activity change, negative = inhibition, most hits filed as inhibitors. 330,000 compounds, 2.3% hits; further: potency means the concentration at half of the fitted maximal effect; nearly all actives have a fitted effect of over 55% in size
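Quantitative HTS, concentration-response format. 2,000 cells/well co-treated with 5-fluorouridine and compound, 16 hr in 5% CO2 at 37 °C; ONE-Glo luminescence read after 30 min.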
Starred values were filed as active, the others as inactive; u = inconclusive; x = no result given; [ ] = another dose, or the depositor's remark. Compounds with a hit are over-represented: about 19% of the library has one in this group of screens. Unless noted, the call rests on the fitted dose curve; in most records, active means well fitted curve in the direction sought with a large enough effect; inconclusive means small, poorly fitted or top-dose-only effect, or another doubt; inactive means no such curve, though single readings can be large; an effect the other way counts as inactive or inconclusive. Unless noted, on the % scale 0 is the no-effect control and ±100 the full control effect.

SMILES | HT1080-NT tox | TDP1 cell CPT | HT1080 IDH1KD tx | TDP1 cell noCPT | IL-1B inflam inh | ELG1 repair inh
CC(=O)c1cc(-c2ccccc2)n(CC(=O)NCCc2ccc(C)cc2)c1C | x | 14.6µM* | x | 8.2µM* | x | x
O=C(C1CCN(S(=O)(=O)c2cccc3nsnc23)CC1)N1CCCCC1 | 4.9% | -18.6% | 12.7% | 15.2% | -5.7 | -0.5%
O=C(CNc1cccc(S(=O)(=O)N2CCCC2)c1)Nc1cccc(Br)c1 | -20.7% | u | -23.2% | 20.6µM* | -2.9 | u
C/C(NCCc1ccc(O)cc1)=C1/CCOC1=O | 8.8% | -13.8% | 13.2% | 0.6% | -28.9 | x
CSc1ccc(C(=O)C2CCCN(C(=O)c3cc4cc(F)ccc4[nH]3)C2)cc1 (stereo unspecified) | -6.3% | 18.4µM* | -21.8% | 18.4µM* | -62.8* | -0.4%
Cc1ccc(C(c2nnnn2CCc2ccccc2)N2CCC(C)CC2)cc1 (stereo unspecified) | -29.4% | u | u | 16.4µM* | -63.5* | -6.7%
CCN(CCCNc1cc2c(c(N)c1S(=O)(=O)O)C(=O)c1ccccc1C2=O)c1ccccc1 | -3.4% | u | -10.0% | 18.4µM* | -13.9 | x
COc1cccc(CNn2c(-c3cccc(C)c3)nc3ccccc3c2=O)c1O | -4.1% | u | -3.7% | u | -22.7 | 16.4µM*
Cc1ccc(-c2c3c([nH]c(=S)c2C#N)CCCC3)o1 | -3.9% | 23.1µM* | -5.6% | u | -20.4 | -0.4%
Cc1ccc2c(c1)c1c(c(=O)n(-c3cccc(Cl)c3)c(=O)n1CC(=O)Nc1c(C)cccc1C)n2C | x | -7.4% | x | -0.2% | x | x
FC(F)(F)c1nnc2c(Sc3ccc(Cl)cc3)nc3ccccc3n12 | u | 2.59µM* | 7.8% | 1.84µM* | -52.0* | -26.2%
Cn1c(-c2ccc(F)c(F)c2)cc2onc(-c3ccccc3)c2c1=O | -0.5% | 16.4µM* | 0.2% | 23.1µM* | 0.0 | u
C(=C\c1ccccc1)/CSc1nc2ncccc2[nH]1 | 3.7% | 0.9% | 2.4% | -8.6% | -6.6 | u
Cc1ccc(NC(=O)CCCCCC2NC(=O)NC2C)cc1 (stereo unspecified) | 2.6% | -22.3% | -6.3% | 5.6% | -95.3* | 13.8%
COC(=O)[C@@H](NC(=O)Nc1ccc(OC(F)(F)F)cc1)C(C)C | 11.3% | -5.5% | 5.4% | -22.3% | -2.0 | 4.5%
COc1ccc(N2CC(NC(=O)c3ccc(Br)o3)CC2=O)cc1 (stereo unspecified) | x | -17.2% | x | -21.8% | x | x
CCOc1cc(-c2ccc(OC(=O)c3ccccc3)c(OC)c2)cc(=O)c2c(C)oc(C)c12 | x | 6.51µM* | x | 5.8µM* | x | x
Cc1ccc(Cn2c(=O)n(-c3ccccc3)c(=O)c3ccc(C(=O)NCc4ccco4)cc32)cc1 | -24.5% | 11.6µM* | -19.4% | u | 21.5 | 6.0%
COc1ccc(NCc2ccc(OC)c(Cn3ccnc3)c2)c(OC)c1 | -5.2% | -29.1% | -7.4% | u | -69.0* | -11.8%
O=C(c1ccc(C(=O)N2CCCc3ccccc32)s1)N1CCCc2ccccc21 | 23.3% | u | 1.1% | u | -51.9* | -20.9%
Cc1c(CN2CCC(CO)(CC3CCCCO3)CC2)cnn1C (stereo unspecified) | -0.7% | 11.6% | 1.2% | -2.9% | 14.5 | 6.6%
C[C@@H](N)CCCP(=O)(O)O | x | -22.2% | x | -19.6% | x | x
COc1ccc(-c2nc(Cn3c(SCc4cccc(Cl)c4)nc4ccncc43)c(C)o2)cc1 | x | 23.1µM* | x | u | x | x
C/C(=N\NC(=O)C1(C)CC1(Br)Br)c1cccc(NC(=O)C2CCC2)c1 (stereo unspecified) | 0.0% | 18.4µM* | -7.8% | 25.9µM* | 13.5 | u
CCOc1ccc(CCNS(=O)(=O)c2c(C)n[nH]c2C)cc1OCC | 13.4% | 20.6µM* | 11.1% | -18.0% | 0.0 | 1.0%
SMILES | HT1080-NT tox | TDP1 cell CPT | HT1080 IDH1KD tx | TDP1 cell noCPT | IL-1B inflam inh | ELG1 repair inh
O=C(Nc1nccs1)c1ccccc1Br | 6.9% | 13.6% | 13.6% | -19.3% | 4.4 | u
CCc1ccc(C(C(=O)NC2CCCCC2)N(C(=O)c2csnn2)C2CC2)cc1 (stereo unspecified) | -16.8% | 16.4µM* | -15.7% | u | 0.6 | -9.0%
CC(C)c1ccc(C(N)=S)cc1 | 15.8% | -0.3% | 3.9% | 25.9µM* | 11.7 | u
COc1ccc(OC)c(C2C(C(=O)N3CCCCC3)=C(C)Nc3nc4ccccc4n32)c1 (stereo unspecified) | x | -1.6% | x | -2.3% | x | x
COc1ccc(S(=O)(=O)N2CCCCCC2)cc1N(C)S(=O)(=O)c1ccccc1 | 7.0% | u | -1.4% | 23.1µM* | -3.6 | u
CCN(C(=O)Cc1ccc(Br)cc1)C1CCCCC1 | -1.3% | 20.6µM* | -1.3% | u | 17.5 | x
CCN(CC(=O)Nc1sc2c(c1C#N)CCC(C)C2)CC(=O)NC1CCS(=O)(=O)C1 (stereo unspecified) | -20.1% | -16.1% | -15.7% | u | -8.5 | 18.3µM*
CCCNC(=O)C(CC)NC(=O)c1cccc([N+](=O)[O-])c1 (stereo unspecified) | 0.0% | -12.3% | 8.5% | 1.0% | 12.5 | u
CN(C(=O)CSc1nc2ccccc2c(=O)n1-c1ccc(F)cc1F)C1CCS(=O)(=O)C1 (stereo unspecified) | 7.4% | 3.1% | 13.3% | -5.8% | 9.5 | 11.5%
O=C(Nc1ccc(N2CCN(C(=O)c3ccco3)CC2)cc1)c1ccccc1 | -0.5% | 2.7% | 8.0% | -6.4% | -21.9 | u
CCn1c(N)[n+](CC(=O)Nc2ccc(SC(F)F)cc2)c2ccccc21 | u | u | u | 13µM* | -97.5* | -15.4%
O=C(Nc1ccc(Br)cc1Cl)c1ccc(OCC2CCCO2)cc1 (stereo unspecified) | -6.8% | u | -10.5% | u | -81.2* | u
CCC(N)(C(=O)O)c1ccc(C(=O)O)cc1 (stereo unspecified) | x | u | x | -20.4% | x | x
Cc1cc(C2(c3ccc(O)c(C)c3)C(=O)Nc3ccccc32)ccc1O | 18.4µM* | u | -11.9%[9.24 µM] | u | u | -0.2%

Screening data deposited in PubChem by National Center for Advancing Translational Sciences (NCATS).
